Assay [1] deals with Mitogen-activated protein kinase 10 (Mus musculus) (UniProt Q61831). As to the kind of experiment: JNK3 AlphaScreen Assay (AID 530; active = well fitted curve in either direction with a large enough effect, not every such curve was filed as active;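 note: kinase came from lysate of stimulated human HepG2 cells; signal reports phosphorylation of biotinylated GST-cJun 1-79 at Ser73 with 10 µM ATP; series mostly up to about 57 µM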). Put shortly: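 Phosphorylation of biotinylated GST-cJun(1-79) at Ser73 is measured by AlphaScreen proximity luminescence. Enzyme is JNK3 in HepG2 lysates activated with interleukin-1beta and tumor necrosis factor alpha; ATP is 10 uM final.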
Assay [2] concerns the target Cytochrome P450 3A4 (Homo sapiens) (UniProt P08684). As to the kind of experiment: qHTS Assay for Activators of Cytochrome P450 3A4 (AID 885). Note: nearly all actives have a fitted effect of over 65% in size. Put shortly: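 Activators are scored by enhanced luminescence from CYP3A4 conversion of luciferin-PPXE (25uM, equal to KM) to luciferin, after 60 min at RT with an NADPH-regenerating system.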
Assay [3] shares this target. Briefly: qHTS Assay for Inhibitors and Substrates of Cytochrome P450 3A4 (AID 884). Note: potency is the fitted concentration of half-maximal effect; nearly all actives have a fitted effect of over 50% in size. Put shortly: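 Luminescent readout of luciferin produced by CYP3A4 (20 nM) dealkylation of Luciferin-PPXE, 25 uM (its KM). NADPH-driven reaction ran 60 min at RT after 10 min compound preincubation; data scaled to 57 uM ketoconazole as 100% inhibition.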

SMILES strings stand for the structures. Results filed as inconclusive are left out. A call without a number means that no potency is given here. Activity calls are given as the source filed them. Unless noted, calls come from the whole dose curve; as a rule, active = well fitted curve in the direction sought with a large enough effect; inconclusive = small, poorly fitted or top-dose-only effect, or another doubt; inactive = no such curve, though single readings can be large; an effect the other way counts as inactive or inconclusive.

Cytochrome P450 3A4 (Homo sapiens), sequence (P08684 whole entry, looked up): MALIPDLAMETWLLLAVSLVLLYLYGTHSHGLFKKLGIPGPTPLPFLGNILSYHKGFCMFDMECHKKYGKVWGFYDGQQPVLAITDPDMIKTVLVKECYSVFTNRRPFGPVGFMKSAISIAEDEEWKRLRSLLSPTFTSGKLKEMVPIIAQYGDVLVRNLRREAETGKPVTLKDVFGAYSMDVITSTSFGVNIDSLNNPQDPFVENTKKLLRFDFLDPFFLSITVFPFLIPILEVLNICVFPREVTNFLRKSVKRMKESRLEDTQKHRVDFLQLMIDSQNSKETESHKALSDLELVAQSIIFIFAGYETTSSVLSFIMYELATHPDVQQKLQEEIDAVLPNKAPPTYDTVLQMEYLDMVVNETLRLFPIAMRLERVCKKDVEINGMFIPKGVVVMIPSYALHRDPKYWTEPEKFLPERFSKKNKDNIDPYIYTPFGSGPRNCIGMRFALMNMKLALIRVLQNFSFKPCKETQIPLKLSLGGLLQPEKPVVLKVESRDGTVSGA

For `COCCNC(=O)[C@H](C)/C=C/C(NC(=O)OCc1ccccc1)c1ccc(C(=O)OC)cc1` (stereo partly specified), the molecule was classed as inactive in assay [1]. In addition, the Potency result in assay [2] was “inactive”.
Turning to `CCCCCCN(C(=O)CCCCCN1C(=O)NC(c2ccc(-c3ccccc3)cc2)C(C(=O)OCc2ccccc2)=C1C)C(C(=O)NCCCC)c1ccccc1` (stereo unspecified), in assay [1], the outcome was inactive. For the same molecule, in assay [2], the Potency result is “inactive”.
With `CCCCCCN(C(=O)CCCCCN1C(=O)NC(c2ccc(-c3ccccc3)cc2)C(C(=O)OCc2ccccc2)=C1C)C(C(=O)NCCCC)c1ccccn1` (stereo unspecified), the result in assay [1] was inactive. Besides, in assay [2], the Potency result is “inactive”.
As for `CC1=C(C(=O)OCc2ccccc2)C(c2ccc(C(F)(F)F)cc2)NC(=O)N1CCCCCC(=O)O` (stereo unspecified), in assay [1], the molecule was classed as inactive. Moreover, the Potency entry in assay [2] is “inactive”.
As to `COC(=O)CNC(=O)C1(CC(C)C)C=CCN1C(C)=O` (stereo unspecified), in assay [1], the outcome was inactive. In assay [2], the Potency result is “inactive”.
For the molecule `COC(=O)c1ccc(C(NC(=O)OCc2ccccc2)/C(C)=C/[C@@H](C)C(=O)NCc2cccnc2)cc1` (stereo partly specified), the molecule was called inactive in assay [1]. Moreover, in assay [3], the Potency is 0.794 µM (active). For the same molecule, in assay [2], the Potency entry was “inactive”.
Consider `CCCCCCN(C(=O)CCCCCN1C(=O)NC(c2ccc(C3CCCCC3)cc2)C(C(=O)OCc2ccccc2)=C1C)C(C(=O)NCCCC)c1ccc(OCC(=O)OC)c(C(=O)OC)c1` (stereo unspecified), for which the outcome in assay [1] was inactive. In addition, the Potency result in assay [2] was “inactive”.
With `CC(=O)N1CC=CC1(CC(C)C)C(=O)NCC1CC1` (stereo unspecified), the result in assay [1] was inactive. For the same molecule, the Potency entry in assay [2] is “inactive”.
`CN(C)c1ccc(CNC(=O)C2(C)C=CCN2C(=O)c2ccccc2)cc1` (stereo unspecified): the molecule was called inactive in assay [1]. Further, the Potency in assay [3] was 10 µM (active). In assay [2], the Potency result was “inactive”.
Regarding `C[C@@H]1C=C[C@](Cc2ccccc2)(C(=O)NCCN2CCOCC2)N1C(=O)c1ccccc1`, the call in assay [1] was inactive. In assay [2], the Potency entry was “inactive”.
Regarding `CC1=C(C(=O)OCc2ccccc2)C(c2ccc(C3CCCCC3)cc2)NC(=O)N1CCCCCC(=O)O` (stereo unspecified), in assay [1], the result was inactive. The Potency result in assay [2] was “inactive”.
Regarding `CC1(C(=O)NCCc2c[nH]c3ccccc23)C=CCN1C(=O)c1ccccc1` (stereo unspecified), the result in assay [1] was inactive. Moreover, in assay [3], the Potency is 10 µM (active). For the same molecule, the Potency result in assay [2] was “inactive”.
For `CCCCCCN(C(=O)CCCCCN1C(=O)NC(c2ccc(-c3ccccc3)cc2)C(C(=O)OCc2ccccc2)=C1C)C(C(=O)NCCCC)c1cccc(C(=O)OC)c1` (stereo unspecified), in assay [1], the molecule was called inactive. In addition, the Potency result in assay [2] was “inactive”.
On to `COc1ccc(CNC(=O)C(C)Cc2ccccc2)cc1O` (stereo unspecified), for which, in assay [1], the result was inactive. The Potency result in assay [2] is “inactive”.
In the case of `COCCNC(=O)C1(CC(C)C)C=CCN1C(=O)c1ccccc1` (stereo unspecified), the molecule was classed as inactive in assay [1]. In addition, the Potency entry in assay [2] was “inactive”.
Turning to `COC(=O)c1ccc(C(NC(=O)OCc2ccccc2)/C(C)=C/[C@@H](C)C(=O)NCc2nn(-c3ccccc3)nc2C)cc1` (stereo partly specified), in assay [1], the molecule was classed as inactive. Besides, in assay [3], the Potency is 2.51 µM (active). In addition, in assay [2], the Potency entry is “inactive”.
Consider `CC1(C(=O)NCCN2CCOCC2)C=CCN1C(=O)c1ccccc1` (stereo unspecified), for which the outcome in assay [1] was inactive. In addition, the Potency result in assay [2] was “inactive”.
For the molecule `CNC(=O)[C@H](C)/C=C(\c1cccnc1)C(NC(=O)OCc1ccccc1)c1ccc(C(=O)OC)cc1` (stereo partly specified), in assay [1], the outcome was inactive. Besides, the Potency result in assay [2] is “inactive”.
In the case of `CNC(=O)[C@@H]1C[C@H]1[C@@H](NC(=O)OCc1ccccc1)c1ccccc1`, the result in assay [1] was inactive. Besides, in assay [3], the Potency was 12.6 µM (active). The Potency entry in assay [2] is “inactive”.
In the case of `CCC[C@@H]1C[C@@]1(CCC)[C@@H](NC(=O)c1ccccc1)c1ccc(C(=O)OC)cc1`, the molecule was called inactive in assay [1]. Also, the Potency in assay [3] was 6.31 µM (active). Further, the Potency entry in assay [2] was “inactive”.
For the molecule `CC(=O)N1CC=CC1(C)C(=O)NCC1CC1` (stereo unspecified), the call in assay [1] was inactive. Moreover, the Potency result in assay [2] is “inactive”.
Take `COC(=O)c1ccc(C(NC(=O)OCc2ccccc2)/C(F)=C/[C@@H](C)C(=O)NCc2cc(F)cc(F)c2)cc1` (stereo partly specified): the molecule was called inactive in assay [1]. For the same molecule, in assay [3], the Potency is 3.98 µM (active). The Potency result in assay [2] is “inactive”.
On to `COC(=O)c1ccc(C(NC(=O)OCc2ccccc2)/C(=C/[C@@H](C)C(=O)N[C@@H](CO)Cc2ccccc2)c2cccnc2)cc1` (stereo partly specified), for which the molecule was classed as inactive in assay [1]. Also, in assay [3], the Potency is 1 µM (active). Also, the Potency result in assay [2] is “inactive”.
Regarding `COC(=O)[C@@H]1C[C@@]1(C)[C@@H](NC(=O)OCc1ccccc1)c1ccccc1`, the outcome in assay [1] was inactive. For the same molecule, the Potency in assay [3] is 25.1 µM (active). Further, the Potency result in assay [2] is “inactive”.
As for `CC(C)NC(=O)[C@@H]1C[C@H]1[C@@H](NC(=O)OCc1ccccc1)c1ccccc1`, the outcome in assay [1] was inactive. Further, in assay [3], the Potency is 3.98 µM (active). The Potency result in assay [2] was “inactive”.
Take `CN(C)C(=O)[C@H]1C[C@@H]1[C@H](NC(=O)OCc1ccccc1)c1ccccc1`: in assay [1], the outcome was inactive. Besides, in assay [3], the Potency was 7.94 µM (active). Besides, the Potency entry in assay [2] is “inactive”.
For `COC(=O)c1ccc(C(NC(=O)OCc2ccccc2)/C(C)=C/[C@@H](C)C(=O)N2CCN(C)CC2)cc1` (stereo partly specified), the molecule was classed as inactive in assay [1]. In assay [2], the Potency result was “inactive”.
For `CCCCCCN(C(=O)CCCCCN1C(=O)NC(c2ccc3ccccc3c2)C(C(=O)OCc2ccccc2)=C1C)C(C(=O)NCCCC)c1ccc(OCC(=O)OC)c(C(=O)OC)c1` (stereo unspecified), the call in assay [1] was inactive. The Potency in assay [3] was 2.51 µM (active). In addition, in assay [2], the Potency result was “inactive”.
Take `CCCCCCN(C(=O)CCCCCN1C(=O)NC(c2ccc(-c3ccccc3)cc2)C(C(=O)OCc2ccccc2)=C1C)C(C(=O)NCCCC)c1ccc(OCC(=O)O)c(C(=O)O)c1` (stereo unspecified): in assay [1], the outcome was inactive. For the same molecule, in assay [2], the Potency result was “inactive”.
For `CN(C)C(=O)[C@@H]1C[C@H]1[C@@H](NC(=O)OCc1ccccc1)c1ccccc1`, in assay [1], the result was inactive. The Potency in assay [3] was 10 µM (active). Besides, the Potency entry in assay [2] was “inactive”.
In the case of `CCCCNC(=O)C(c1ccc(OCC(=O)OC)c(C(=O)OC)c1)N(Cc1ccccc1)C(=O)CCCCCN1C(=O)NC(c2ccc(-c3ccccc3)cc2)C(C(=O)OCc2ccccc2)=C1C` (stereo unspecified), in assay [1], the molecule was classed as inactive. Further, the Potency in assay [3] was 5.01 µM (active). For the same molecule, the Potency entry in assay [2] was “inactive”.

For the origin of these results see PubChem BioAssay (NCATS).
